The list shows a part of the results. Calls of active or inactive are those of the source.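 How the source made its calls: active means every replicate shows more than 75% inhibition of signal versus neutral control wells; inconclusive means half to three quarters of replicates exceed 75% inhibition; inactive means fewer than half of replicates exceed 75% inhibition.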
Experiment: Vibrio harveyi AI-2 signaling luminescence modulation – JMH597 strain, confirmation (AID 2736)
Settings: Vibrio harveyi JMH597 AI-2 quorum sensing luminescence, 9 h; at 7.5 µM; stronger effect = higher value; luxN and CqsS knockout, AI-2 only
In the case of `COc1ccc(/C(N)=N/OC(=O)Cc2ccccc2)cc1`, the inhibition was 96% (active). In the case of `O=C(Nc1ccc(F)c(Cl)c1)C1CCN(S(=O)(=O)c2cccnc2)CC1`, the inhibition was 98.4% (active). With `Cc1ccccc1NC(=O)CCOc1ccccc1` the inhibition was 91.6% (active). With `COc1cccc(NC(=O)NCc2ccc(F)cc2)c1` the inhibition was 95.3% (active). In the case of `Cc1ccsc1C(=O)OCC(=O)c1cc2ccccc2o1`, the inhibition was 96.8% (active). In the case of `COC(=O)C1CCN(C(=O)c2ccc3oc(Cc4ccc(Cl)cc4)nc3c2)CC1`, the inhibition was 96.4% (active). In the case of `Cc1ccc(NC(=O)C2CC2c2ccccc2)cc1` (stereo not drawn), the inhibition was 94.7% (active). With `O=C(c1cc(-c2cccc(O)c2)on1)N1CCc2ccccc2C1` the inhibition was 94.4% (active). For `O=C(COC(=O)C1CCCCC1)Nc1ccc([N+](=O)[O-])cc1`, the inhibition was 95.3% (active). For `CC(C)(C)c1ccc(OC2=CS(=O)(=O)c3ccccc32)cc1`, the inhibition was 96.6% (active). For `CC(CNc1ccc([N+](=O)[O-])cc1)NC(=O)c1ccccc1Br` (stereo not drawn), the inhibition was 8.81% (inactive). With `O=C(CCC(=O)c1cccs1)Nc1nc2ccccc2s1` the inhibition was 97.8% (active). In the case of `Cc1ccccc1C(=O)Nc1ccc(N2CCCCCC2)cc1`, the inhibition was 94.5% (active). For `CN(Cc1cnccn1)C(=O)c1cc(COc2cccc(C(F)(F)F)c2)on1`, the inhibition was 97.2% (active). With `Cc1nn(CC(=O)Nc2ccc(F)cc2)c(=O)c2ccccc12` the inhibition was 99% (active). With `Cc1cc(CN(C)C(=O)c2cc(COc3ccc(C)c(C)c3)on2)n[nH]1` the inhibition was 97.5% (active). For `N/C(=N\OC(=O)CCc1ccccc1)c1cccnc1`, the inhibition was 93.1% (active). For `CCOc1ccc(/C=N/NC(N)=S)cc1`, the inhibition was 94.3% (active).

— PubChem BioAssay AID2736 (Broad Institute, 2010)
